# Compounds without any hit were thinned out: in the full panel of roughly 83,000, 20% have a hit.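 Results are percent growth after 48 hours of single-concentration exposure. 100 means growth as in untreated cells, lower positive values show inhibition; negative values down to -100 show cell death.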 Calls of active or inactive are those of the source. How the source made its calls: active means growth percent below 10; inactive means the rest.
# Test system: HL-60(TB) leukemia
# Assay: NCI-60 one-dose screen, 48 h (100 = growth as untreated, 0 = no growth, -100 = all killed)
# Details: 10 µM unless noted
row,Compound,growth
1,COc1ccc(-c2nn(-c3cccc(NC(=O)Nc4ccccc4)c3)cc2-c2ccncc2)cc1Cl,-10.6% (active)
2,COc1ccc(/C=C\c2cc(OC)c(OC)c(OC)c2)cc1OCC(=O)Nc1nc2ccccc2s1,18.7% (inactive)
3,O=C1C2CC3C(CC2C(=O)[N]1[Sn]([c]1ccccc1)([c]1ccccc1)[c]1ccccc1)C1(Cl)C(Cl)=C(Cl)C3(Cl)C1(Cl)Cl (configuration not stated),-58% (active)
4,O=C(Nc1ccc(N2CCNCC2)cn1)c1[nH]ncc1Nc1ncnc2sc3c(c12)CCC3,74% (inactive)
5,COc1ccc(/C(=C\c2cc(OC)c(OC)c(OC)c2)C(=O)N2CCNCC2)cc1,98% (inactive)
6,O=C1CN(Cc2ccc(C(=O)NO)cc2)C(=O)[C@@H](Cc2ccccc2)N1,130% (inactive)
7,C=C(C)[C@@H]1CC[C@]2(C(=O)N3CCN(C)CC3)CC[C@]3(C)[C@H](CC[C@@H]4[C@@]5(C)CC(CCCNC(C)=O)(CCCNC(C)=O)[C@H](OC(C)=O)C(C)(C)[C@@H]5CC[C@]43C)[C@@H]12,94% (inactive)
8,Nc1n[nH]c2ccc([C@@H]3Nc4cc5[nH]ncc5cc4[C@H]4C5CCC(C5)[C@@H]34)cc12 (some centres not stated),-8.95% (active)
9,COc1ccc(-c2cc(-c3cc(OC)ccc3OC)nc(N)c2C#N)cc1,90.4% (inactive)
10,COc1ccc(Cn2nc3c(c2-c2cc(OC)c(OC)c(OC)c2)-c2oncc2CC3)cc1,54.4% (inactive)
11,O=C(Cc1nc2cc(Cl)c(Cl)cc2nc1CC(=O)c1cccnc1)c1cccnc1,39.6% (inactive)
12,S=C(SSC(=S)N(c1ccccc1)c1ccccc1)N(c1ccccc1)c1ccccc1,85.1% (inactive)

# From PubChem BioAssay (NCI)
